Most compounds without a hit are left out; they make up all but 5% or so of the library.
AI-2 QS modul – modulators of Vibrio harveyi AI-2 quorum sensing system; 300,000 tested, 0.4% active; AID 2094; Vibrio harveyi JMH597 AI-2 luminescence/OD600 ratio, 9 h; active compounds read low; strain lacks LuxN and CqsS sensors; 0 = neutral-control median; activity change, % at 7.5 µM; in the data active = activity change below about -75%, passing the limit was not always enough;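 also: luminescence divided by OD600 gain over 9 h not by final OD600 alone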
ALR inh – human ALR oxidase inhibition via reduced H2O2; P55789; purified ALR, DTT oxidation, H2O2 HRP-luminol luminescence; inhibition, % (test concentration not listed); 290,000 tested, 3.8% active;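 active = mean replicate inhibition above about 79%, with every replicate also reaching it, limit read from the data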
Target sequence (P55789 whole entry, looked up): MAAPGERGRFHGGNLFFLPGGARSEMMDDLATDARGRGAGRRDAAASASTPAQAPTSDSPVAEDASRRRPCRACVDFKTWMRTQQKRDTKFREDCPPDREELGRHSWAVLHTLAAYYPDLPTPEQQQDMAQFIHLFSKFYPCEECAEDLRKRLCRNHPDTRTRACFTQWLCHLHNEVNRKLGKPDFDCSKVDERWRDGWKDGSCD
CHT PAM – human CHT allosteric activation; Q9GZV3; CHT-expressing cells, membrane potential dye, choline EC20; active compounds read high; LV-AA mutant CHT in HEK293 cells; B-score at 10 µM; 310,000 tested, 0.49% active; AID 488977;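 active = initial fluorescence not abnormally high and integrated response B-score, plate-corrected, over 3 SD above library mean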
PREPL inhibitor – inhibitors of human prolyl oligopeptidase-like enzyme PREPL | recombinant PREPL, fluorescence polarization activity-based probe | AID 2751 | 320,000 tested, 0.68% active | inhibition, % at 5.96 µM; in the data active = inhibition above about 43%;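 also: 0% = enzyme with DMSO and 100% = wells lacking enzyme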
CHT inh – human CHT choline transport inhibition; Q9GZV3; B-score at 10 µM; 310,000 tested, 0.86% active; CHT-expressing cells, membrane potential dye, choline response; active compounds read low;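 active = B-score over 3 SD under the library average, and starting fluorescence ratio not unusually high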;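 also: choline stimulus applied at its EC90 after an EC20 pre-addition; B-score computed on integrated fluorescence ratio after choline addition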
* hit, by the source's call.

`Cc1cccc(/C=N/n2c(-c3ccccc3)n[nH]c2=S)c1O` gave ALR inh 91*, CHT PAM inactive, PREPL inhibitor 1 and CHT inh inactive.
Screening CCCn1c(SCC(=O)NC2CCC(C)CC2)n[nH]c1=O (stereo not given) returned ALR inh 3 and PREPL inhibitor 16.
Screening C/C=C(\C)C(=O)Nc1cccc(C2=NOC3(C2)C[C@H](C(N)=O)N(C(=O)C(c2ccccc2)c2ccccc2)C3)c1 (stereo not given in full) returned AI-2 QS modul -4, ALR inh -1, CHT PAM inactive, PREPL inhibitor -4 and CHT inh inactive.
For Cc1c(N2C(=O)/C(=C/c3ccccc3)SC2=S)c(=O)n(-c2ccccc2)n1C the results were AI-2 QS modul 19, ALR inh 6, CHT PAM inactive, PREPL inhibitor 13 and CHT inh inactive.
Screening CC(=O)O[C@H]1C[C@@H]2CC[C@@H]3[C@H](CC[C@@]4(C)[C@H]3C[C@H]([N+]3(C)CCCCC3)[C@@H]4OC(C)=O)[C@@]2(C)C[C@@H]1[N+]1(C)CCCCC1 returned CHT PAM inactive, PREPL inhibitor 12 and CHT inh inactive.
For CN(C)c1cccc(C(=O)NCc2ccccc2Cl)c1 the results were AI-2 QS modul 19, ALR inh 11, CHT PAM inactive, PREPL inhibitor 10 and CHT inh inactive.
`CC(OC(=O)c1ccc(NC(=O)CC#N)cc1)C(=O)NCCC1=CCCCC1` (stereo not given) gave ALR inh 98* and PREPL inhibitor -1.
Screening COc1ccc(NC(=O)CSc2nnc(Cc3ccccc3)c(=O)n2N)cc1OC returned AI-2 QS modul 29, ALR inh 93*, CHT PAM inactive, PREPL inhibitor -8 and CHT inh inactive.
Screening N#CC(C#N)=C1C=C2C=C(N3CCCCC3)CCC2CC1 (stereo not given) returned ALR inh 99*, CHT PAM inactive, PREPL inhibitor 8 and CHT inh inactive.
Screening O=C1/C(=C/c2cccc([N+](=O)[O-])c2)Oc2cc(O)ccc21 returned AI-2 QS modul 13, ALR inh 5, CHT PAM inactive, PREPL inhibitor 6 and CHT inh inactive.
Nn1c(SCC(=O)Nc2nccs2)nnc1C1CC1 was read as AI-2 QS modul 3, ALR inh 99*, CHT PAM inactive, PREPL inhibitor 9 and CHT inh inactive.
Cn1cnc2cc(NCc3ccccc3Cl)ccc21 was read as AI-2 QS modul 16, ALR inh 90*, CHT PAM inactive, PREPL inhibitor 19 and CHT inh inactive.
`O=S(=O)(c1ccc(NC(=S)NCc2ccco2)cc1)N1CCCCC1` gave AI-2 QS modul -88*, ALR inh 7, CHT PAM inactive, PREPL inhibitor -4 and CHT inh inactive.
Screening COc1ccc(NC(=O)CSc2nc3[nH]c(=O)cc(O)c3s2)c(OC)c1 returned ALR inh 41 and PREPL inhibitor 6.
Screening O=C(CN1C(=O)NC2(CCCCC2)C1=O)N1CCN(S(=O)(=O)c2cccc([N+](=O)[O-])c2)CC1 returned ALR inh -8 and PREPL inhibitor 7.
`Cc1ccc(NC(=O)C2CCCN2C(=O)OCc2ccccc2)c(O)c1` (stereo not given) gave AI-2 QS modul 11, ALR inh 86*, CHT PAM inactive, PREPL inhibitor -7 and CHT inh inactive.
`CCCNC(=O)/C(C#N)=C1\N=C(NC(=O)c2cccs2)c2ccccc21` gave AI-2 QS modul 13, ALR inh -11, CHT PAM inactive, PREPL inhibitor 4 and CHT inh inactive.
For COc1ccc(CCNC(=O)COc2ccc(S(=O)(=O)N3CCOCC3)cc2C)cc1 the results were AI-2 QS modul 20, ALR inh -3, CHT PAM inactive, PREPL inhibitor -3 and CHT inh inactive.
`CCC(C)c1ccc(C(CC)NC(=O)C2CCCO2)cc1` (stereo not given) gave AI-2 QS modul 19, ALR inh 3, CHT PAM inactive, PREPL inhibitor -15 and CHT inh inactive.
For CCOC(=O)C1CCCN(C(=O)c2ccc(-c3ccc([N+](=O)[O-])cc3)o2)C1 (stereo not given) the results were AI-2 QS modul inactive, ALR inh 6, CHT PAM inactive, PREPL inhibitor 10 and CHT inh inactive.

Screening results as filed in PubChem.
